For eight compounds, growth results are on record in PubChem BioAssay (NCI).

The structures appear in SMILES notation. The panel holds about 83,000 compounds, 20% with a hit somewhere; the sample as a whole holds those more often.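 Single-dose data. Exposure time 48 hours. Values below 10 considered active.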 Unmarked numbers belong to inactive results. Calls of active or inactive are those of the source.

Among the test systems are SK-MEL-2 melanoma; SN12C renal; UO-31 renal; TK-10 renal; ACHN renal; CAKI-1 renal; IGROV1 ovarian; OVCAR-3 ovarian; HS 578T breast; NCI/ADR-RES ovarian; A498 renal; OVCAR-4 ovarian; SK-OV-3 ovarian.
Assay in all cases: NCI-60 one-dose screen, 48 h (100 = growth as untreated, 0 = no growth, -100 = all killed)
For a further assay, the system named is EKVX NSCLC. The following applies: 10 µM unless noted.
A further assay relates to CCRF-CEM leukemia. The following applies: 10 µM unless noted.
The subject of a further assay is MOLT-4 leukemia. The following applies: 10 µM unless noted.
The next assay concerns OVCAR-8 ovarian. The following applies: 10 µM unless noted.
A further assay relates to OVCAR-5 ovarian. The following applies: 10 µM unless noted.
The next assay has as its system SR leukemia. The following applies: 10 µM unless noted.
The next assay has as its system RPMI-8226 leukemia. The following applies: 10 µM unless noted.

Turning to `CCCCCCC(C)c1ccccc1O` (stereo not given) (tested in a mixture with another compound), the growth in the assay on SK-MEL-2 melanoma (10 µM unless noted) is 123%; in the assay on EKVX NSCLC, 110%; in the assay with SN12C renal (10 µM unless noted), 106%; with UO-31 renal (10 µM unless noted), 99.1%; with TK-10 renal (10 µM unless noted) it was 119%; with ACHN renal (10 µM unless noted) it was 110%. The growth is 90.1% in the assay on CAKI-1 renal (10 µM unless noted); 99.1% in the assay with CCRF-CEM leukemia; 102% in the assay with MOLT-4 leukemia; 110% in the assay on OVCAR-8 ovarian; 104% in the assay on OVCAR-5 ovarian; 111% in the assay on IGROV1 ovarian (10 µM unless noted). Also, the values for the growth with OVCAR-3 ovarian (10 µM unless noted), in the assay on HS 578T breast (10 µM unless noted) and in the assay on NCI/ADR-RES ovarian (10 µM unless noted) were 111%, 101% and 98.6%, respectively.
In the case of `CNC(=O)N/N=C/c1ccc([N+](=O)[O-])o1`, the growth is 97.1% with SK-MEL-2 melanoma (10 µM unless noted); 107% with EKVX NSCLC; 90.7% with SN12C renal (10 µM unless noted); 90.5% in the assay with UO-31 renal (10 µM unless noted); 111% in the assay on TK-10 renal (10 µM unless noted); 106% in the assay with ACHN renal (10 µM unless noted). Also, the growth is 114% in the assay with CAKI-1 renal (10 µM unless noted); 102% in the assay on A498 renal (10 µM unless noted); 96.8% with CCRF-CEM leukemia; 82.7% in the assay on MOLT-4 leukemia; 82.8% in the assay with SR leukemia; 96.5% in the assay with OVCAR-8 ovarian. The growth is 108% in the assay on OVCAR-4 ovarian (10 µM unless noted); 109% with SK-OV-3 ovarian (10 µM unless noted); 98.1% in the assay on IGROV1 ovarian (10 µM unless noted); 103% in the assay with OVCAR-3 ovarian (10 µM unless noted); 98.1% in the assay on HS 578T breast (10 µM unless noted); 108% in the assay on NCI/ADR-RES ovarian (10 µM unless noted).
As to `O=[N+]([O-])c1ccc2c(N=Nc3ccc4ccccc4c3O)c(O)cc(S(=O)(=O)O)c2c1`, the growth was 102% in the assay on SK-MEL-2 melanoma (10 µM unless noted); 95.2% with EKVX NSCLC; 99.4% with SN12C renal (10 µM unless noted); 62.6% in the assay with UO-31 renal (10 µM unless noted); 91.6% in the assay on TK-10 renal (10 µM unless noted); 78.7% in the assay on ACHN renal (10 µM unless noted). The growth in the assay on CAKI-1 renal (10 µM unless noted) was 60.1%; in the assay with A498 renal (10 µM unless noted) it was 108%; with CCRF-CEM leukemia, 63.6%; in the assay with SR leukemia it was 90.3%; with RPMI-8226 leukemia, 96.8%; in the assay on OVCAR-5 ovarian, 106%. Besides, the growth with OVCAR-4 ovarian (10 µM unless noted) is 63%; in the assay with SK-OV-3 ovarian (10 µM unless noted), 90%; in the assay with IGROV1 ovarian (10 µM unless noted), 61.7%; in the assay with OVCAR-3 ovarian (10 µM unless noted) it was 41.4%; with HS 578T breast (10 µM unless noted), 105%; in the assay on NCI/ADR-RES ovarian (10 µM unless noted), 86.1%.
`Oc1c(Cl)c2ccccc2c2ccccc12`: the growth in the assay with SK-MEL-2 melanoma (10 µM unless noted) was 96.9%; with EKVX NSCLC, 117%; with SN12C renal (10 µM unless noted), 98.5%; with UO-31 renal (10 µM unless noted) it was 91.8%; in the assay with TK-10 renal (10 µM unless noted) it was 84.8%; with ACHN renal (10 µM unless noted), 100%. In addition, the growth was 111% with CAKI-1 renal (10 µM unless noted); 122% in the assay on A498 renal (10 µM unless noted); 112% in the assay with CCRF-CEM leukemia; 99.2% with SR leukemia; 102% with RPMI-8226 leukemia; 98.4% with OVCAR-8 ovarian. Further, the growth in the assay on OVCAR-5 ovarian was 129%; with OVCAR-4 ovarian (10 µM unless noted), 98.1%; in the assay on SK-OV-3 ovarian (10 µM unless noted), 111%; with IGROV1 ovarian (10 µM unless noted), 117%; in the assay on OVCAR-3 ovarian (10 µM unless noted) it was 107%; in the assay with NCI/ADR-RES ovarian (10 µM unless noted), 67.6%.
On to `O=C(Nc1ccc(F)cc1)ON=C1CCCCC1`, for which the growth in the assay with SK-MEL-2 melanoma (10 µM unless noted) was 102% [100 µM]; with EKVX NSCLC, 111% [100 µM]; in the assay on SN12C renal (10 µM unless noted), 100% [100 µM]; in the assay with UO-31 renal (10 µM unless noted) it was 92.2% [100 µM]; in the assay on TK-10 renal (10 µM unless noted), 101% [100 µM]; in the assay with ACHN renal (10 µM unless noted), 97.9% [100 µM]. Besides, the growth is 79.3% [100 µM] with CAKI-1 renal (10 µM unless noted); 95.2% [100 µM] in the assay with A498 renal (10 µM unless noted); 97.2% [100 µM] in the assay on CCRF-CEM leukemia; 95.3% [100 µM] in the assay on MOLT-4 leukemia; 84.9% [100 µM] in the assay with SR leukemia; 93.9% [100 µM] in the assay on RPMI-8226 leukemia. Further, the growth is 97.9% [100 µM] in the assay with OVCAR-5 ovarian; 99.1% [100 µM] with OVCAR-4 ovarian (10 µM unless noted); 129% [100 µM] in the assay with SK-OV-3 ovarian (10 µM unless noted); 102% [100 µM] with IGROV1 ovarian (10 µM unless noted); 108% [100 µM] in the assay on OVCAR-3 ovarian (10 µM unless noted); 99% [100 µM] in the assay with HS 578T breast (10 µM unless noted). In addition, the growth with NCI/ADR-RES ovarian (10 µM unless noted) is 105% [100 µM].
With `Cc1cc(C(C)(CC(C)C)c2ccc(O)c(C)c2)ccc1O`, the growth in the assay with SK-MEL-2 melanoma (10 µM unless noted) was 104%; with EKVX NSCLC it was 89.5%; in the assay on SN12C renal (10 µM unless noted), 85.6%; in the assay with UO-31 renal (10 µM unless noted), 84.6%; in the assay on TK-10 renal (10 µM unless noted) it was 141%; in the assay on ACHN renal (10 µM unless noted) it was 83.3%. Further, the growth in the assay with CAKI-1 renal (10 µM unless noted) was 73.3%; in the assay on A498 renal (10 µM unless noted) it was 101%; in the assay on CCRF-CEM leukemia, 92%; with MOLT-4 leukemia, 80.8%; with SR leukemia, 94.6%; with RPMI-8226 leukemia, 86.3%. For the same compound, the growth in the assay with OVCAR-5 ovarian is 113%; with OVCAR-4 ovarian (10 µM unless noted) it was 94.8%; with SK-OV-3 ovarian (10 µM unless noted), 97%; with IGROV1 ovarian (10 µM unless noted) it was 103%; with OVCAR-3 ovarian (10 µM unless noted) it was 106%; in the assay with HS 578T breast (10 µM unless noted), 129%. In the assay with NCI/ADR-RES ovarian (10 µM unless noted), the growth was 105%.
As to `NC(=S)N/N=C/c1ccc(Cl)s1`, the growth is 105% with SK-MEL-2 melanoma (10 µM unless noted); 76.6% in the assay with EKVX NSCLC; 101% in the assay with SN12C renal (10 µM unless noted); 100% in the assay on UO-31 renal (10 µM unless noted); 105% with TK-10 renal (10 µM unless noted); 109% in the assay on ACHN renal (10 µM unless noted). In addition, the growth in the assay with CAKI-1 renal (10 µM unless noted) was 98.1%; in the assay on A498 renal (10 µM unless noted), 97.1%; in the assay with CCRF-CEM leukemia, 94.6%; in the assay on MOLT-4 leukemia, 99.2%; in the assay with SR leukemia, 95.6%; in the assay with RPMI-8226 leukemia, 100%. Besides, the growth in the assay on OVCAR-5 ovarian is 111%; in the assay with OVCAR-4 ovarian (10 µM unless noted) it was 109%; in the assay on SK-OV-3 ovarian (10 µM unless noted), 109%; with IGROV1 ovarian (10 µM unless noted), 106%; with OVCAR-3 ovarian (10 µM unless noted) it was 105%; with HS 578T breast (10 µM unless noted), 103%. Besides, the growth in the assay on NCI/ADR-RES ovarian (10 µM unless noted) was 108%.
For `O=C(Nc1c(Cl)cccc1Cl)Oc1cccc2cccnc12`, the growth in the assay with SK-MEL-2 melanoma (10 µM) was 79.8%; in the assay with SK-MEL-2 melanoma (100 µM), 25.9%; in the assay on EKVX NSCLC, -9.97% [100 µM] (active); with SN12C renal (10 µM), 53.9%; in the assay with SN12C renal (100 µM), 33.1%; with UO-31 renal (10 µM), 17%. Also, the growth in the assay on UO-31 renal (100 µM) is 6.51% (active); in the assay on TK-10 renal (10 µM), 58.8%; in the assay with TK-10 renal (100 µM), 22.4%; in the assay with ACHN renal (10 µM), 38.8%; with ACHN renal (100 µM) it was 12.1%; with CAKI-1 renal (10 µM), -9.81% (active). For the same compound, the growth in the assay with CAKI-1 renal (100 µM) is 16.8%; in the assay on A498 renal (10 µM), 98.2%; with A498 renal (100 µM) it was 94.5%; with CCRF-CEM leukemia, 8.09% [100 µM] (active); with SR leukemia, 5.64% [100 µM] (active); in the assay on OVCAR-4 ovarian (10 µM) it was 15.9%. Further, the growth was 14.5% in the assay on OVCAR-4 ovarian (100 µM); 65.4% in the assay with SK-OV-3 ovarian (10 µM); 18% in the assay on SK-OV-3 ovarian (100 µM); 27% in the assay with IGROV1 ovarian (10 µM); 14.4% with IGROV1 ovarian (100 µM); 14% with OVCAR-3 ovarian (10 µM). The growth with OVCAR-3 ovarian (100 µM) was 4.16% (active); in the assay with HS 578T breast (10 µM), 90.6%; with HS 578T breast (100 µM), 46.6%; in the assay on NCI/ADR-RES ovarian (10 µM), 13.5%; with NCI/ADR-RES ovarian (100 µM), 3.5% (active).
